Screening data as filed in PubChem BioAssay.
Cycloheximide cs: Cycloheximide Counterscreen for Small Molecule Inhibitors of Shiga Toxin. cell reporter, cycloheximide protein synthesis inhibition counterscreen. max response, %. 12% of 300,000 active; in the data active = max response mostly above about 13%, no sharp cut-off; inactive = mostly below about 14%; note: read at 38.3 µM for the half of the compounds with a filed dose
Shiga inhibitor: A qHTS for Small Molecule Inhibitors of Shiga Toxin | 9.2% of 290,000 active | inhibition, % at 38.7 µM | Vero cells, Shiga toxin protein synthesis inhibition reporter; in the data active = inhibition mostly above about 28%, no sharp cut-off; inactive = mostly below about 43%
AmpC detergent: qHTS Inhibitors of AmpC Beta-Lactamase (assay with detergent). AID 485294, 2010. AmpC hydrolysis of nitrocefin, absorbance 480 nm, 0.01% Triton. 0.041% of 370,000 active. Potency, µM (doses to about 114 µM), actives largely listed as inhibitors; note: nearly all actives have a fitted effect of over 25% in size
Target sequence (P00811 whole entry, looked up): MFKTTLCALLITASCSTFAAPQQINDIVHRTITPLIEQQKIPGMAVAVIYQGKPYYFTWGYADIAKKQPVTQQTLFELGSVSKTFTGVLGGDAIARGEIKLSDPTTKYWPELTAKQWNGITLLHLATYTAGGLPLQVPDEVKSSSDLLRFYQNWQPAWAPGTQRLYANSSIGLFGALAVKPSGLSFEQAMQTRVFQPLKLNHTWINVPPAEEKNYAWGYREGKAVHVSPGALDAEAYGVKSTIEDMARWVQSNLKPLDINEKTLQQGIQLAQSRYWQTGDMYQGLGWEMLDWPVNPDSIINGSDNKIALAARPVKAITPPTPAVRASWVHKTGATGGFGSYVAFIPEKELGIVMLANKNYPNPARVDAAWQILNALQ
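20 mM phosphate pH 7.0 + 0.01% (detergent screen) or 0.0001% Triton X-100; 5.3 nM AmpC reagent; cpd preinc 15 min RT; nitrocefin (800 uM stock) to start; A480 q20 s × 4 min; Activity was normalised to no-enzyme and no-compound control wells.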
AmpC no deterg: qHTS Inhibitors of AmpC Beta-Lactamase (assay without detergent). P00811. AmpC nitrocefin hydrolysis, absorbance 480 nm, 0.0001% Triton. Potency, µM (titrated, usually from 57.1 µM), most hits filed as inhibitors. 0.52% of 330,000 active; note: nearly all actives have a fitted effect of over 20% in size
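AmpC (5.3 nM in the dispensed reagent) in 20 mM phosphate pH 7.0 with 0.01% (detergent screen) or 0.0001% Triton X-100 was preincubated with compounds for 15 min at room temperature. Nitrocefin was then added from an 800 uM solution, and hydrolysis was followed at 480 nm.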
NS1 function inh: qHTS Assay for Inhibitors of Influenza NS1 Protein Function | Potency, µM (doses to about 46.1 µM) | 0.4% of 270,000 active | AID 2326, 2010; calls by dose curve; note: actives are rising curves; nearly all actives have a fitted effect of over 50% in size
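Compounds were scored for reversing the slow growth caused by influenza A NS1 in S. cerevisiae, measured by optical density at 600 nm. Assay medium contained 2% galactose at pH 6.0; NS1-free yeast of the same strain were the positive control.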
A number is an active result; - = inactive; ? = inconclusive; . = no result given. The entries come from a sample that favours hits as a whole. Unless noted, calls come from the whole dose curve; as a rule, active = well fitted curve in the direction sought with a large enough effect; inconclusive = small, poorly fitted or top-dose-only effect, or another doubt; inactive = no such curve, though single readings can be large; an effect the other way counts as inactive or inconclusive.

SMILES	Cycloheximide cs	Shiga inhibitor	AmpC detergent	AmpC no deterg	NS1 function inh
COCCN(C(=O)c1ccc(OC2CCN(S(=O)(=O)N(C)C)CC2)cc1)C(C)C	10.8	-	-	-	-
CN(C(=O)c1cc(COc2ccc(F)c(F)c2)on1)C1CCOC1 (stereo not drawn)	31	-	-	-	-
COc1ccccc1CC(=O)Nc1ccc(C(=O)N2CCCCC2)cc1	-	-	-	-	-
Cc1ccc(Nc2nc(N)nc(CSC(=S)N3CCN(c4ccccc4)CC3)n2)cc1	-	-	?	-	?
CC1=CS/C(=C(/C#N)C(=O)N2CCCCC2)N1c1ccccc1	-	-	-	-	-
Cc1nn(C)c(C(=O)N/N=C/c2cccc(Oc3ccccc3)c2)c1Br	-	-	-	-	-
CCS(=O)(=O)c1ccc2oc(Nc3ccccc3Br)nc2c1	35.0	79.3	-	-	-
COc1ccc2cc(-c3ccccc3)c(=O)oc2c1	32	52	-	-	-
O=C(CSc1nnc(-c2ccccc2)c(-c2ccccc2)n1)NCCc1ccccc1	.	.	-	.	.
N/C(=N\OC(=O)COc1ccc(Br)cc1Cl)c1ccccn1	50	-	-	-	-
CCCN(CCC)C(=O)c1c(C)[nH]c(C(=O)OCC)c1C	-	-	-	-	-
O=C(COC(=O)c1cccc(NC(=O)c2ccco2)c1)c1ccc(Br)cc1	80	117	?	-	-
COc1ncccc1-c1nnn(-c2ccc(Cl)nc2)n1	19.6	-	-	-	-
Clc1ccc(-c2nnc3cccc(Cl)n23)c(Cl)c1	-	-	-	-	-
Cc1ccc(NC(=O)N2CCN(Cc3nc4ccc(C)cc4o3)CC2)c(Cl)c1	.	.	-	.	.
CCCCCc1nnc(NC(=O)C2CCCO2)s1 (stereo not drawn)	44	67	-	-	-
Cc1ccc(S(=O)(=O)Nc2nc(C)c(C(=O)NN)s2)cc1	19.7	54.0	-	?	-
Cc1ccccc1CNC(=O)C(=O)NCC(c1ccco1)S(=O)(=O)c1ccc(F)cc1 (stereo not drawn)	.	.	-	.	.
Cc1ccc(OC(=O)c2cccc([N+](=O)[O-])c2)c(-n2nc3ccccc3n2)c1	26.7	-	-	-	-
CCOC(=O)c1ccc(N/C=C2/CCCC(C)C2=O)cc1 (stereo not drawn)	57	52	-	-	-
Clc1cccc(Cl)c1CSc1nnc(-c2sccc2-n2cccc2)o1	19.8	95.4	-	-	-
Cc1oc2cc(O)ccc2c(=O)c1Oc1ccc(F)cc1	-	-	-	-	-
CCOC(=O)C(=O)N/N=C/c1ccc(F)cc1	-	-	-	-	-
COc1ccc(-c2cn(Cc3ccc(C)cc3)nn2)cc1	55	79	-	-	-
Cc1onc(-c2c(F)cccc2Cl)c1C(=O)Nc1nc2ccccc2[nH]1	59.0	59.8	-	-	-
SMILES	Cycloheximide cs	Shiga inhibitor	AmpC detergent	AmpC no deterg	NS1 function inh
CCCCCOC(=O)NCC(O)c1ccccc1 (stereo not drawn)	68	86	-	-	-
CN1CCN(/N=C/c2ccc(Cl)c(Cl)c2)CC1	37.8	84.0	-	-	-
CC(=O)NC(=S)Nc1sc2c(c1C(N)=O)CCC(C)C2 (stereo not drawn)	53.7	52.9	-	-	-
CCc1ccc(NC(=O)N(C2CCC(C)CC2)C2CCN(C(C)=O)CC2)cc1 (stereo not drawn)	31	67	?	-	-
O=C(CSc1nnc(-c2ccc(Br)cc2)n1CCc1ccccc1)NC1CCS(=O)(=O)C1 (stereo not drawn)	-	-	-	-	-
CC(C)c1ccc(NC(=O)c2snc3ccc(Cl)cc23)cc1	39	74	-	-	-
O=C(COC(=O)C1CCC1)NCCc1ccc(Cl)cc1Cl	-	-	-	-	-
Cc1ccc(NC(=O)c2c(C)noc2C)cc1	-	-	-	-	-
O=C(O)c1nc(-c2ccccc2)[nH]c1C(=O)O	.	.	.	.	-
CCS(=O)(=O)c1ccc2oc(Nc3ccccc3Cl)nc2c1	44.6	79.8	-	-	-
Cc1ccn2c(Nc3c(C)cccc3C)c(-c3ccc(Cl)s3)nc2c1	.	.	-	.	.
O=C(NCCc1ccc(F)cc1)c1ccncc1	16	87	-	-	-
Cc1nn(-c2ccccc2)c(Cl)c1/C=N/NC(=O)CNC(=O)c1ccccc1Cl	18	-	-	-	-
